Screening data from PubChem BioAssay.
IP6K1 inh: Primary qHTS assay for small molecule inhibitors of Inositol hexaphosphate kinase 1 (IP6K1); IP6K1 kinase, ADP-Glo luminescence, 2 h; hits give low values; activity change, % (series mostly up to about 58 µM); AID 1645851, 2021; actives 0.81% (n = 140,000); Inositol hexakisphosphate kinase 1 (Homo sapiens), Q92551; in the data active = activity change below about -25%; also: % is scaled to controls: 0 for no effect and ±100 for the full control effect
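ADP-Glo luminescence measures ADP made by human IP6K1 during a 2 h RT reaction with ATP/IP6 (mix at 1.3 mM/130 uM); top library doses 57.5 and 19.1 uM final.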
KDM5B inhibitor: Primary screen for KDM5B Histone Demethylases FDH-coupled qHTS; KDM5B demethylase, FDH-coupled NADH fluorescence (FDH is formaldehyde dehydrogenase); Potency, µM (top dose mostly 57.7 µM), hits mostly inhibitors; actives 2.6% (n = 220,000); AID 1347165, 2019; also: potency is read from the fitted curve at half-maximal effect; 0% is about no effect; nearly all actives have a fitted effect of over 70% in size
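Here, H3K4me3 peptide (12.5 µM in substrate mix) is demethylated by KDM5BΔAP, 200 nM final, after 10 min compound exposure. Formaldehyde product is coupled through FDH (0.25 U/mL in mix) to NADH fluorescence; 30-min ΔRFU feeds dose-response curves.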
SNCA expr inhib: Primary qHTS assay for inhibitors of alpha-synuclein gene (SNCA) expression; HEK-293 SNCA-luciferase knock-in, luminescence, 24 h; Potency, µM (series often up to 57.2 µM), inactives show at the highest dose activity change, negative = inhibition, hits mostly inhibitors; actives 0.17% (n = 140,000); AID 1671194, 2021;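 also: potency is read from the fitted curve at half-maximal effect; plate controls were DMSO cells for no effect and cell-free wells for full effect; nearly all actives have a fitted effect of over 45% in size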
SNCA viab count: GF-AFC viability counterscreen for inhibitors of alpha-synuclein gene (SNCA) expression; HEK-293-SNCA-luc viability, GF-AFC fluorescence, 24 h; actives 0.12% (n = 150,000); Potency, µM (series often up to 57.1 µM), for inactives: top-dose activity change, negative = cytotoxicity, hits mostly cytotoxic; AID 1671193, 2021;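 also: potency is read from the fitted curve at half-maximal effect; 0% = DMSO-treated cells and -100% = medium-only wells without cells; nearly all actives have a fitted effect of over 30% in size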
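HEK-293-SNCA-luc cells (1500/well) plated 24 h, then exposed 24 h to a dilution series; GF-AFC added 30 min at 37C, fluorescence 405/540 nm; normalised to medium-only and DMSO wells, Hill fit.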
IP6K1 inh cnf: Confirmatory qHTS assay for small molecule inhibitors of Inositol hexaphosphate kinase 1 (IP6K1). actives 13% (n = 1,200). Potency, µM (doses to about 49 µM), without a hit: at the highest dose activity change, negative = inhibition, actives largely listed as inhibitors. shares compounds with IP6K1 inh. AID 1645852, 2021. recombinant IP6K1 kinase, ADP-Glo luminescence, 2 h; also: potency is read from the fitted curve at half-maximal effect; % is scaled to controls: 0 for no effect and ±100 for the full control effect; nearly all actives have a fitted effect of over 65% in size
* hit, by the source's call; i = inactive; u = inconclusive; x = not tested or not shown; ! = not active in a repeat; [ ] = remark or other dose. Most compounds without a hit are left out; they make up all but 3% or so of the library. Unless noted, calls follow the shape of the dose curve; as a rule, active = well fitted curve in the direction sought with a large enough effect; inconclusive = small, poorly fitted or top-dose-only effect, or another doubt; inactive = no such curve, though single readings can be large; an effect the other way counts as inactive or inconclusive.

SMILES	IP6K1 inh	KDM5B inhibitor	SNCA expr inhib	SNCA viab count	IP6K1 inh cnf
C/C=C(\C)C(=O)O[C@H]1[C@@H](O[C@]2(COC(=O)CC(C)C)O[C@H](COC(=O)C(C)C)[C@@H](OC(C)=O)[C@@H]2O)O[C@H](COC(C)=O)[C@@H](O)[C@@H]1O	-38*	x	x	-3%[23.9 µM]	u
CCCN1CCC2(CCN([S+](=O)([O-])c3c(C)noc3C)CC2)Oc2ccccc21	-7	i	-2%	-7%	x
Cc1ccc(Nc2ccnc(N3CCC(C(=O)N4CCC(Cc5ccccc5)CC4)CC3)n2)cc1	-12	x	-12%	-1%[12.5 µM]	x
Cc1ccc(C)c(N2CCN(C(=O)c3c4c(nc5ccccc35)C(=O)N(C3CCCCC3)C4)CC2)c1	-31*	u	-4%	9%	-9%
Cc1ccc(-c2ccc3nnc(CNC(=O)Cc4ccc(F)cc4)n3n2)cc1C	-12	u	-18%	5%	x
CC(=O)NCC(=O)N1Cc2ccccc2CC2(CCCN(CC3CCNC3)C2)C1 (stereo not given)	7	u	5%	4%	x
CCN(CC)CCNC(=O)c1c(C)[nH]c(/C=C2\C(=O)Nc3ccc(Cl)cc32)c1C	x	x	x	x	35%
O=C1CO[C@H]2CN(c3ncccn3)C[C@H]2N1CC1CCCCC1	-27*	35µM*	-9%[87.6 µM]	-12%[87.6 µM]	-12%
Cc1ccc(Cn2c(Cc3ccccc3)nc3ccccc32)cc1	-27*	i	-22%	3%	-18%
NS(=O)(=O)OC[C@@H]1C[C@@H](n2ccc3c(N[C@H]4CCc5ccccc54)ncnc32)C[C@@H]1O	13	x	x	-7%	x
CCCC(=O)Nc1ccc2c(c1)nc(CN1CCN(C(=O)OCC)CC1)n2C(C)C	-28*	i	u	-2%	35%
CCOc1cc(C2C(C(=O)OC)=C(C)NC3=C2C(=O)c2ccccc23)ccc1OCc1ccccc1 (stereo not given)	x	i	x	x	x
COCC(=O)N1CCC(O)(c2ccccc2)[C@H](N2CCCC2)C1 (stereo not given in full)	25	u	-11%	-2%	x
Cc1cccc(N2CCN(c3ccc(C(=O)O)cc3NC(=O)c3cccc(Cl)c3)CC2C)c1 (stereo not given)	-28*	u	-12%	4%	u
COC(=O)CCC(C#N)(CCC(=O)OC)c1ccc(OC)c(OC)c1	x	i	x	x	x
COc1cc(O)cc(/C=C/c2cccc(O)c2)c1	-45*	x	x	-18%	u
Cc1cc2oc(=O)cc(CN(C)CC(=O)N(C)C)c2cc1C	x	i	x	x	x
CNC(=O)c1cc(C2CC2)nc2c1c(C1CCCN(C(=O)c3ccc(OC)cc3)C1)nn2C (stereo not given)	-14	x	x	x	x
CCOc1ccc(-c2cc(C(=O)Oc3ccc(C#N)cc3)no2)cc1	-27*	u	-3%	10%	u
CCOC(=O)c1cccc(NC(=O)N2Cc3ccccc3Oc3ncccc32)c1	-33*	u	-9%	u	-21%
COc1ccc(-c2ccc3nnc(CNC(=O)c4cccc(OC(F)(F)F)c4)n3n2)cc1	15	u	2%	-5%	x
C=Cc1cc(O)cc2nc(-c3ccc(O)c(F)c3)oc12	-28*	x	x	-4%	u
Clc1ccc(-c2cc3c(cn2)CN(Cc2ccncc2)CCN3)cc1	-27*	32µM*	-20%[87.6 µM]	-2%[87.6 µM]	-1%
COc1ccc(OC)c(NC(=O)Cn2c(-c3cccc(Cl)c3)nc(C)c(CCO)c2=O)c1	-5	i	-25%	-12%	x
CN(Cc1cc(C[C@@H]2C[C@H](NCc3cccnc3)C2(C)C)no1)c1ccccc1	-7	u	-21%[87.6 µM]	-11%[87.6 µM]	x
SMILES	IP6K1 inh	KDM5B inhibitor	SNCA expr inhib	SNCA viab count	IP6K1 inh cnf
Cc1[nH]c(/C=C2\C(=O)Nc3ccc(F)cc32)c(C)c1C(=O)NC[C@H](O)CN1CCOCC1	-5	x	x	-36%	36%
CCc1ocnc1C(=O)N1C[C@H]2OC(=O)N(CCCN3CCOCC3)[C@H]2C1	-72*	i	15%	7%	-11%
CNC(=O)c1ccccc1Nc1cc(Nc2ccc(N3CCOCC3)cc2OC)ncc1C(F)(F)F	-53*	x	x	-26%	u
COc1ccc(-c2cc(N3CCCN(C(=O)C(C)c4ccccc4)CC3)n[nH]2)cc1 (stereo not given)	14	u	-9%	-22%	x
Cn1c(-n2cccc2)c(-c2c(-c3cccc4ccccc34)[nH]c3c2c(=O)[nH]c(=O)n3C)c(=O)[nH]c1=O	x	i	x	x	x
CN[C@@H](CO)C(=O)NCc1nc(-c2ccc(C)cc2)c(-c2ccccn2)[nH]1	-45*	u	-5%	6%	-10%
COc1ccc2oc(=O)cc(CN3CCN(c4ccc(F)cc4)CC3)c2c1	-25*	i	4%	-8%	-21%
O=C(N[C@H]1CO[C@H]2[C@@H]1OC[C@@H]2Nc1nccc(-c2cccc(F)c2)n1)c1ccccc1	0	u	u	4%[87.6 µM]	x
CCN1/C(=C/C=C2/SC(=Nc3cccc4ncccc34)N(C)C2=O)Sc2ccccc21	x	i	x	x	x
CN(C)c1ccc(Nc2nc(N)n(C(=O)c3c(F)cccc3F)n2)cc1	-51*	x	55%	-21%	10µM*
COCCn1c(CO)nnc1C1CC(NC(=O)C2(C)CCCC2)C1 (stereo not given)	-28*	i	6%	-1%	-12%
Cc1cc(C(=O)N[C@H]2[C@H](O)[C@H](O)C[C@@H]2c2ccc(N3CCOCC3)nc2)n(C)n1	-2	u	-1%[87.6 µM]	0%[87.6 µM]	x
O=C(NCc1nnc2c(-c3nc(C4CC4)no3)cccn12)c1c(F)cccc1Cl	22	u	31%	1%	x
Cc1cn(C)c(CC(=O)N2CCN(c3cccc(Cl)c3)CC2)c1C(=O)O	-26*	i	6%	1%	-25%
C=CCO[C@@H]1CCN2C(=O)c3cc(-c4ccc(F)cc4F)ccc3NC(=O)[C@H]12	-5	u	-5%[87.6 µM]	-6%[87.6 µM]	x
Cn1nnnc1Sc1ncnc2scc(Br)c12	x	x	x	x	-15%
N#Cc1cc(NC(=O)C(=O)O)c(Cl)c(NC(=O)C(=O)O)c1	-35*	x	-1%[25.6 µM]	-6%[23.9 µM]	-23%
COc1ccc(-c2cc3c(=O)n(CCNC(=O)c4cc(OC)cc(OC)c4)ccn3n2)cc1	-5	i	-10%	-3%	x
N#Cc1ccnc(N2CCN(C(=O)Nc3ccc(F)cc3)CC2)c1	x	i	x	x	x
Cc1ccccc1C(=O)N1CC(N2C(=O)c3c(c(C)nn3-c3ccccc3)C2C(C)C)C1 (stereo not given)	1	x	x	x	x
CCCc1noc(-c2ccn3c(CNC(=O)c4cccc(N(C)C)c4)nnc3c2)n1	6	u	85%	7%	x
CC(C)c1nc2c(c(-c3ccc(O)cc3)n1)CCN(Cc1ccc(C(F)(F)F)cc1)CC2	9	i	16%	-8%	x
CN(C)c1cccc(C(=O)NC2CCN(c3cc(-c4cccs4)[nH]n3)C2)c1 (stereo not given)	-2	u	136%	-3%	x
COc1ccccc1-c1cccc(CN2CCC(NC(=O)c3ccccc3Cl)CC2)c1	2	x	-7%	-2%	x
S=C(NCCc1ccccc1)N/N=C/c1ccccc1Br	x	i	x	x	x
CNC(=O)c1ccc(NC(=O)c2nsc3ccccc23)cc1	-27*	i	-71%	-7%	u
